Compounds without any hit were thinned out: in the full panel of roughly 83,000, 20% have a hit.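 Percent growth is the endpoint: 0 to 100 indicates growth inhibition (40 means 60% inhibition), 0 means no net growth, and negative values indicate cell death.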 A number with no mark means an inactive call. The source made the active and inactive calls.
Test system: HT29 colon
Assay: NCI-60 one-dose screen, 48 h (100 = growth as untreated, 0 = no growth, -100 = all killed)
Conditions: 10 µM
Experimental: Growth inhibition of the HT29 human tumor cell line is measured as a screen for anti-cancer activity. Cells are grown in 96 well plates and exposed to the test compound for 48 hours. Compounds are tested at a single concentration, which is 10^-5 M for most compounds. The reported endpoint is percent growth (GI% or GIPRCNT), where numbers from 0 - 100% represent growth inhibition, and numbers from -100% - 0 represent cell death. For example, a value of 40 represents 60% growth inhibition. A value of 0 means no net growth occurred over the course of the experiment. A value of -40 indicates 40% of cells at the beginning of the experiment died by the end of the experiment. A value of -100 means all cells are dead at the end of the experiment.
NCI-60 Human Tumor Cell Lines Screen was performed using the standard one-dose NCI protocol, which is described in more detail at https://dtp.cancer.gov/discovery_development/nci-60/default.htm.
Compounds with GIPRCNT values below 10 were considered active. Activity score was based on GIPRCNT using the following formula: […]
Score is 0 for GIPRCNT values of 100 or above, 50 for GIPRCNT values of 0, and 100 for GIPRCNT values of -100.

Compound	growth
COc1ccc(/C=C/C(=O)Nc2ccc(-c3nc4ccc(F)cc4s3)cc2)cc1	101%
CCOC(=O)c1ccc(NC(=O)Nc2ncc(Cl)cc2Cl)cc1	95.3%
N#CCCN1C/C(=C/c2ccccc2)C(=O)/C(=C/c2ccccc2)C1	-48.5% (active)
CN(C)CC(O)c1ccc2cc(Br)c3ccccc3c2c1 (stereo not given)	22%
O=C1OCC2=C1C(c1cccc(Cl)c1)c1cc3c(cc1N2CCO)OCO3 (stereo not given)	4.61% (active)
COc1ccc(NC(=O)CSc2nc3ccccc3c(=O)n2CCc2ccccc2)cc1	110%
CNc1ncc(-c2ccc(C(F)(F)F)cc2)c(NC2CCCCCC2)n1	56.8%
COc1cc2c(cc1OCCCN1CCN(c3ncnc4ccccc34)CC1)N=CC1CCCN1C2=O (stereo not given)	12.3%
COc1ccc(-c2nn(-c3cccc(NC(=O)Nc4ccc(Cl)c(C(F)(F)F)c4)c3)cc2-c2ccncc2)cc1Cl	2.78% (active)
COc1cc(-c2cc(/C=C/C(=O)c3ccc4c(c3)OCO4)[nH]n2)cc(OC)c1OC	43%
COc1ccc(-c2nn(-c3cccc(NC(=O)c4ccc5c(c4)OCCO5)c3)cc2-c2ccncc2)cc1Cl	0.486% (active)
CCCCOc1ccc(NC(=O)Nc2nnc(C)s2)cc1	99.4%
CC1(C)N=C(N)N=C(N)N1c1ccc(CCc2ccccc2)c(Cl)c1	1.41% (active)
CCCCCCCCCCCCCCCCCC(=O)OCCCCCCC	102%
O=C(c1ccc(Cl)cc1Cl)N1CCOCC1	105%
CC(=O)[C@H]1CC[C@H]2[C@@H]3CCC4=CC(=O)C=C[C@]4(C)[C@H]3CC[C@]12C	96.2%
Cc1ccc(C(=O)N2C/C(=C/c3ccc(F)cc3)C(=O)/C(=C/c3ccc(F)cc3)C2)cc1	74.1%
COc1cccc(Cn2c(-c3nonc3N)nc3ccccc32)c1	-5.42% (active)
CCOC(=O)C(=Cc1ccc(Br)cc1)C(=O)OCC	-64% (active)
ClCCOCCn1cnc2c(Cl)nc(Cl)nc21	36.6%

Compound	growth
CSc1nn(-c2ccccc2)c2ncnc(Oc3ccc(C)cc3)c12	99.3%
CCN(CC)CCCC(C)Nc1nc(-c2ccc(OC)cc2)nc2cc(Cl)ccc12 (stereo not given)	27.9%
O=C(O)C(SC(C(=O)O)c1ccccc1)c1ccccc1 (stereo not given)	103%
CC1(C)CCC(=NNC(N)=S)CC1	95.1%
COc1ccc2c(c1)C(=O)c1c-2c(OCCN(C)C)nc2ccccc12	12.2%
Cc1ccc(NC(=O)Nc2cccnc2)cc1NC(=O)Nc1cccnc1	89.6%
COc1ccc(-c2nn(-c3cccc(NC(=O)c4ccc(Cl)c(Cl)c4)c3)cc2-c2ccncc2)cc1Cl	78.2%
CC(C)N(CCNc1nc(C(Cl)(Cl)Cl)nc2cc(Cl)ccc12)C(C)C	-32.9% (active)
CC(=O)OCc1cc(-c2nc3ccccc3[nH]c2=O)nn1-c1ccc(Cl)cc1	104%
COc1cc(C(=O)N2CCN(c3ccccc3OC)CC2)c(N)cc1OCCCN1CCN(c2ccccc2OC)CC1	98.2%
ClCC#CCSc1ncnc2c1ncn2CC#CCCl	17.7%
O=C1C(=O)c2ccccc2C(O)=C1CCCc1ccc(C2CCCCCC2)cc1	28.5%
C=C(NC(=O)C(=C)NC(=O)c1csc(C2=NC3c4csc(n4)C4NC(=O)c5csc(n5)C(C(C)(O)C(C)O)NC(=O)C5CSC(=N5)/C(=C/C)NC(=O)C(C(C)O)NC(=O)c5csc(n5)C3(CC2)NC(=O)C(C)NC(=O)C(=C)NC(=O)C(=C)NC(=O)C(C(C)C)NC2C=Cc3c(C(C)O)cc(nc3C2O)C(=O)OC4C)n1)C(N)=O (stereo not given)	-2.13% (active)
COc1ccc(-c2ccc(-c3ccc(C(=N)N)cn3)o2)cc1	14.1%
COc1cc(NC(=O)c2sc3nc4c(cc3c2N)C(O)CCC4)cc(OC)c1 (stereo not given)	67%
CCOC(=O)N/N=C\C(C)=N\NC(=O)OCC	98%
COc1cc(/C=N/NC(=O)c2ccccc2Nc2ccnc(C(F)(F)F)c2)ccc1O	118%
COc1cc2cc3c(nc2cc1OC)CCN3Cc1ccc(NC(=O)Nc2cc(C(F)(F)F)cc(C(F)(F)F)c2)cc1	76.7%
CCCCCCN1CCN(Cc2ccc(N(CC)CC)cc2)C(=O)C1=O	2.25% (active)
COc1ccc2c(c1)N(CCO)C1=C(C(=O)OC1)C2c1ccccc1 (stereo not given)	1.72% (active)

Reference: PubChem BioAssay (NCI)
